Hits are enriched below; roughly 1.2% of the tested compounds scored in any of these assays.
RGS4-Gao reg: modulates binding of RGS4 to human Galphao; P09471; Multiplexed bead flow cytometry; actives lie on both sides; binding response (% of control), % at 10 µM; hit rate 0.33% among 220,000; AID 1415; in the data active = binding response below about 49% or above about 150%; inactive = in between;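 also: fluorescent Galphao activated with aluminum fluoride binding bead-coupled RGS4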
Target sequence (P09471 whole entry, looked up): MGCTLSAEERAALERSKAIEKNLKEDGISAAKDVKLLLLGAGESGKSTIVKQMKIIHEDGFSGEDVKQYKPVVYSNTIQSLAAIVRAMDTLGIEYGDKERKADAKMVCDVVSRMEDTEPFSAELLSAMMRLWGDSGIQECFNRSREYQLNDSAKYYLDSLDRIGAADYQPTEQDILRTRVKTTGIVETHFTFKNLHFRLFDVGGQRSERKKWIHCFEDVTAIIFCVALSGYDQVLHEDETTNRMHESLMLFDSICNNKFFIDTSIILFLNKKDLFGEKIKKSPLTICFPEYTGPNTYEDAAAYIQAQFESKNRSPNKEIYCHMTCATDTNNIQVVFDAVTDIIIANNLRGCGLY
RGS7-Gao: human RGS7-Galphao interaction regulation; P09471; Multiplexed bead flow cytometry, RGS7-Galphao binding; actives lie on both sides; binding response (% of control), % at 10 µM; hit rate 0.35% among 220,000; in the data active = binding response below about 49% or above about 150%; inconclusive = no clear call, values can overlap the other calls; inactive = in between;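 also: fluorescent Galphao held in activated GDP-AlF4 state binding bead-coupled RGS7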
Avidin fluor: avidin bead compound fluorescence profile; fluorescence (KMESF) at 10 µM; AID 1775; hit rate 0.38% among 220,000; Avidin beads, compound fluorescence 488/530 nm, flow cytometry; stronger effect = higher value; in the data active = fluorescence above about 47
RGS8-Gao reg: human RGS8-Galphao interaction regulation; P09471; multiplexed bead flow cytometry, RGS8-Galphao binding; actives lie on both sides; response (percent of control binding), % at 10 µM; hit rate 0.34% among 220,000; AID 1423; in the data active = response below about 60% or above about 140%; inactive = in between;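 also: Galphao activated as the GDP aluminium fluoride complex binding bead-coupled RGS8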
GSH fluor: compound fluoresces at 488/530 nm on GSH beads. GSH beads flow cytometry, compound fluorescence 488/530 nm; stronger effect = higher value. fluorescence (KMESF) at 10 µM. hit rate 0.25% among 190,000; in the data active = fluorescence above about 89;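 also: glutathione beads carrying GST-tagged Bcl family fusion proteins plus one bare bead set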
RGS16-Gao HTS: regulators of human RGS16-Galphao interaction | O15492+P09471 | bead-based flow cytometry RGS16-Galphao binding, fluorescence; actives lie on both sides | binding response (% of control), % at 10 µM | hit rate 0.38% among 220,000;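 also: Galphao activated by GDP with aluminum fluoride before binding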
RGS4-Gao HTS: RGS4-Galphao interaction regulator (human); shares compounds with RGS16-Gao HTS; multiplexed bead flow cytometry, RGS–Galpha-o binding; RGS4–Galpha-o binding response, % at 10 µM; hit rate 99% among 1,600; AID 1504;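 also: fluorescently labeled Galpha-o bound to GDP with aluminium fluoride binding biotinylated RGS beads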
Target sequence (P09471 whole entry, looked up): as above
Target sequence (P49798 whole entry, looked up): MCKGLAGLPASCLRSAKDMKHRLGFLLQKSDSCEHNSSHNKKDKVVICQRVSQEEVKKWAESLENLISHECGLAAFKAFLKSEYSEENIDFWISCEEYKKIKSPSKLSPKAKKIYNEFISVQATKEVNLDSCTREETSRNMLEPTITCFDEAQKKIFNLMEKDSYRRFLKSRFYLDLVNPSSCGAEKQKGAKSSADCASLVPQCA
Avidin counter: interferes with biotinylated probe binding to avidin beads. AID 1783. shares compounds with RGS16-Gao HTS. streptavidin beads, fluorescein-biotin binding, flow cytometry. 1,700 tested, under 10 active. inhibition, % at 10 µM;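 active = inhibition above 50%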;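 also: median green fluorescence of gated singlet beads compared with DMSO control wells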
RGS8-Gao confirm: RGS8-Galphao interaction regulation, single point confirmation | shares compounds with RGS16-Gao HTS | bead-based flow cytometry RGS8-Galphao binding, fluorescence; actives lie on both sides | binding response (% of control), % at 10 µM | hit rate 3% among 1,700; in the data active = binding response below about 72% or above about 130%; inactive = in between;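 also: Galphao activated as GDP AlF4 complex before binding bead RGS8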
RGS7-Gao confirm: RGS7-Galphao interaction regulation, single point confirmation. shares compounds with RGS16-Gao HTS. bead-based flow cytometry RGS7-Galphao binding; actives lie on both sides. response (percent of control binding), % at 10 µM. hit rate 7.8% among 1,700. AID 1837; in the data active = response below about 75% or above about 130%; inactive = in between;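 also: fluorescent Galphao activated with GDP and aluminum fluoride binding bead-coupled RGS7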
RGS16-Gao single: confirmation of regulators of human RGS16-Galphao interaction | bead-based flow cytometry, RGS16-Galphao binding; actives lie on both sides | hit rate 4% among 1,700 | AID 1838 | shares compounds with RGS16-Gao HTS | response (% of control binding), % at 10 µM; in the data active = response below about 74% or above about 130%; inactive = in between;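 also: Galphao activated as the GDP aluminium fluoride complex binding bead-coupled RGS16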
RGS4-Gao confirm: confirmation of regulators of human RGS4-Galphao interaction | shares compounds with RGS16-Gao HTS | RGS4-Galphao binding, multiplexed bead flow cytometry; actives lie on both sides | binding response (% of control), % at 10 µM | hit rate 4% among 1,700; in the data active = binding response below about 74% or above about 130%; inactive = in between
RGS19-Gao single: RGS19-Galphao interaction regulation, single point confirmation; AID 1841; shares compounds with RGS16-Gao HTS; hit rate 5% among 1,700; response (percent of control binding), % at 10 µM; bead-based flow cytometry RGS19-Galphao binding; actives lie on both sides; in the data active = response below about 50% or above about 160%; inactive = in between
Numbers stand for hits; n = inactive; u = inconclusive; x = no result given; + = active, no number; [ ] = dose if it differs, or a comment. Unless noted, no rule for the calls is given here.

SMILES	RGS4-Gao reg	RGS7-Gao	Avidin fluor	RGS8-Gao reg	GSH fluor	RGS16-Gao HTS	RGS4-Gao HTS	Avidin counter	RGS8-Gao confirm	RGS7-Gao confirm	RGS16-Gao single	RGS4-Gao confirm	RGS19-Gao single
COc1ccc(N(C)C(=O)c2oc(=O)c3ccccc3c2-c2ccc(C)cc2)c(OC)c1	n	u	n	n	x	n	x	x	x	x	x	x	x
Cc1cc2cc(CCNC(=O)c3ccc(C)c([N+](=O)[O-])c3)c(=O)[nH]c2cc1C	3.7	7.7	n	16.5	n	n	x	n	n	n	n	n	n
CCCN1CCN(CCCNC(=O)CCNC(=O)Cn2ccc3ccccc3c2=O)CC1	n	n	n	141.7[activator]	n	n	103.6	n	n	n	n	n	n
CCCC(=O)NC(=S)Nc1cccc(C(C)=O)c1	n	n	n	145[activator]	n	n	114	n	n	n	n	n	n
CCc1nnc(NC(=O)c2cc(S(=O)(=O)N3CCOCC3)ccc2N2CCCCC2)s1	+[activator]	+[activator]	897	393.1[activator]	n	+[activator]	x	n	n	n	n	n	n
Cc1cccc(C)c1NC(=O)C(=O)c1cn(C)c2ccccc12	n	n	n	n	n	n	x	x	x	x	x	x	x
CCOc1ccccc1N1CC(C(=O)Nc2ccc3c(c2)OCCO3)CC1=O (centres undefined)	n	u	n	n	n	n	x	x	x	x	x	x	x
CCNC(=S)N/N=C/c1ccc(OCc2ccc(C(=O)OC)cc2)cc1	n	n	n	n	n	n	x	x	x	x	x	x	x
CC(=O)/C(=N/Nc1ccccc1)Sc1nnc(C(O)c2ccccc2)n1-c1ccccc1 (centres undefined)	n	n	n	n	n	18	99	n	n	n	n	n	n
Oc1cc2c(cc1O)C1c3ccc(O)c(O)c3OCC1(O)C2 (centres undefined)	n	32	n	19	n	3.4	67	x	x	x	x	x	x
CCOc1ccc(-c2nn(-c3ccccc3)cc2/C=C2\SC(N)=NC2=O)cc1C	22	16	n	12	n	1.8	x	n	n	n	n	n	n
Cc1cc(NNC(=O)c2cccc(C(F)(F)F)c2)nc2c1c(C)nn2C	n	u	n	n	x	n	x	x	x	x	x	x	x
Cc1ccc(-c2nc(-c3ccccc3)no2)cc1	n	n	n	n	n	n	x	x	x	x	x	x	x
NS(=O)(=O)c1ccc(S(=O)(=O)N2CCCC2)cc1	n	n	n	n	n	n	x	x	x	x	x	x	x
Cc1ccc(S(=O)(=O)N(CC(=O)N2CCCCCC2)c2ccccc2)cc1	n	n	n	n	n	n	x	x	x	x	x	x	x
CC1=NCCN1CCNC(=O)Nc1ccc(F)cc1	n	u	n	n	x	n	x	x	x	x	x	x	x
CC1CCCC(C)N1S(=O)(=O)c1ccc(S(=O)(=O)NCc2ccccc2)cc1 (centres undefined)	n	n	n	n	n	22.2	89.8	n	n	n	n	n	n
COC(=O)c1ccc(Oc2ccc3nnc(C)n3n2)cc1	n	n	n	142[activator]	n	n	122	n	n	n	n	n	n
O=C(N/N=C/c1ccccn1)c1cccc(S(=O)(=O)N2CCCC2)c1	n	u	n	n	x	n	x	x	x	x	x	x	x
O=C(NCc1ccco1)c1ccc2snnc2c1	n	187.6[activator]	187	n	n	n	114.1	n	n	n	n	n	n
O=C(/C=C/c1ccccc1)NNC(=O)C1CC1	x	x	x	x	n	x	x	n	n	n	n	n	n
CCNc1nc(NC(C)CC)nc(ON=C(C)C)n1 (centres undefined)	n	u	n	n	n	n	x	x	x	x	x	x	x
N#CC(C#N)=C1C=C2C=C(N3CCCCC3)CCC2CC1 (centres undefined)	161.5[activator]	186.1[activator]	84	n	99	n	x	n	n	136.8[activator]	n	n	190.5[activator]
COc1ccc(S(=O)(=O)Nc2cc(Sc3ncn[nH]3)c(O)c3ccccc23)cc1	n	n	n	n	n	11	72	x	x	x	x	x	x
Cc1cccc(C)c1OCCN1C(=O)NC(C)(c2ccccc2)C1=O (centres undefined)	n	n	n	n	n	n	x	x	x	x	x	x	x
SMILES	RGS4-Gao reg	RGS7-Gao	Avidin fluor	RGS8-Gao reg	GSH fluor	RGS16-Gao HTS	RGS4-Gao HTS	Avidin counter	RGS8-Gao confirm	RGS7-Gao confirm	RGS16-Gao single	RGS4-Gao confirm	RGS19-Gao single
O=C1/C(=C\c2ccc(O)c(O)c2)C(c2ccccc2)=NN1c1ccccc1	n	n	n	n	n	n	x	x	x	x	x	x	x
CCCNC(=O)CN(c1cccc(F)c1)S(C)(=O)=O	n	n	n	155[activator]	n	n	126	n	n	n	n	n	n
Cc1ccc(-c2cc(C(=O)N/N=C/c3ccco3)n[nH]2)s1	n	n	n	n	n	n	x	x	x	x	x	x	x
CCOC(=O)CN1C(c2ccc(O)cc2)Nc2ccc(Br)cc2C1c1ccccc1 (centres undefined)	n	n	n	n	n	14	85	n	n	n	n	n	n
COc1ccccc1N1CCN(C(=O)COc2cc(C)cc(C)c2)CC1	n	u	n	n	n	n	x	x	x	x	x	x	x
COc1ccccc1NC(=O)N1CCC(c2nc3cc(C)c(C)cc3[nH]2)CC1	n	n	n	n	n	n	x	x	x	x	x	x	x
O=C1CCCCC1C(O)c1ccc(Cl)cc1 (centres undefined)	n	u	n	n	x	n	x	x	x	x	x	x	x
CC(CCc1ccccc1)NC(=O)CSc1nccc(=O)[nH]1 (centres undefined)	12.2	10.9	n	21.1	n	7.1	x	n	n	n	n	n	n
CCN(CC)c1ccc(NC(=O)Cn2c(C(C)NC(=O)c3ccc(C)cc3)nc3ccccc32)cc1 (centres undefined)	212.0[activator]	152.7[activator]	n	n	n	191.7[activator]	x	n	n	n	127.7[activator]	n	259.0[activator]
Cc1cc(C)n(CC(=O)O)c(=O)c1[N+](=O)[O-]	n	u	n	n	n	n	x	x	x	x	x	x	x
Cc1cc(NC(=O)C(=O)c2cn(C)c3ccccc23)no1	n	165[activator]	62	n	n	n	110	n	n	n	n	n	n
COc1cc(C2C(C(=O)/C=C/c3ccccc3)=C(O)C(=O)N2c2ccccn2)ccc1O (centres undefined)	n	n	n	n	n	n	x	x	x	x	x	x	x
Cc1ccc(C(=O)C(OC(=O)CCC(=O)Nc2cccc(C)c2)c2ccccc2)cc1 (centres undefined)	n	n	n	n	n	n	x	x	x	x	x	x	x
Cc1c(NC(=S)NC(=O)C2CCCCC2)c(=O)n(-c2ccccc2)n1C	7.8	14.8	n	17.4	n	13.3	x	n	n	67.0	n	n	n

Source: PubChem BioAssay (NMMLSC)
